Experimental data taken from PubChem BioAssay.
For part of these data: Results with a measured potency or affinity are listed apart. The source made the active and inactive calls.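 The calls were made as follows, unless noted: active = primary screen hit whose calcium fluorescence ratio, in both repeats, exceeds the weak agonist control mean by 3 SD; inactive = the rest.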

What was measured:
[1] = test system: TRPC4 beta (transient receptor potential cation channel C4), mouse; assay: TRPC4 cation channel opening, retest – cell-based, Fluo4 calcium, HEK293 TRPC4beta/mu-opioid, duplicates, 10 µM, confirmation (AID 2426;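 active = fluorescence ratio normalized to control raised more than 50% in primary screen plus both repeat runs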;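 as to activation: percent rise of integrated ratio over buffer wells lacking compound which define 0%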); settings: Fluo4 calcium fluorescence, at 10 µM; hits give high values
[2] = test system: transient receptor potential cation channel C4 beta (TRPC4), mouse; assay: TRPC4 cation channel opening, second retest – cell-based, second round, Fluo4, HEK293 TRPC4beta/mu-opioid, 1 µM, confirmation (AID 2461;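 active = primary screen active and over 50% activation in each of two duplicate runs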;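 as to activation: 0% = wells without test compound as baseline of integrated fluorescence ratio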); settings: Fluo4 calcium fluorescence, at 1 µM; hits give high values
[3] = test system: TRPC4 (transient receptor potential cation channel C4 beta), mouse; assay: potentiation of DAMGO EC20 TRPC4 response – cell-based, second round, Fluo-4, HEK293 TRPC4beta/mu-opioid, 1 µM, confirmation (AID 2554;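 active = primary screen hit whose fluorescence ratio, in both repeats, exceeds the weak agonist control mean by 3 SD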); settings: DAMGO EC20, Fluo-4 calcium flux, at 1 µM; hits give high values
[4] = test system: TRPC4 beta (transient receptor potential cation channel C4), mouse; assay: potentiation of DAMGO EC20 TRPC4 response – cell-based, Fluo-4, HEK293 TRPC4beta/mu-opioid, confirmation (AID 2555); settings: DAMGO EC20, Fluo-4 calcium flux, at 10 µM; hits give high values
[5] = target: Short transient receptor potential channel 4 (Mus musculus) (UniProt Q9QUQ5); assay: blockers of DAMGO-evoked TRPC4 calcium flux – cell-based, Fluo4, HEK293 TRPC4beta/mu-opioid, confirmation (AID 2636;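 active = calcium signal cut by more than 3 SD below the full-agonist control yet still positive, in both repeats and the earlier primary screen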); settings: at 10 µM; hits give high values
[6] = target: Short transient receptor potential channel 4 (Mus musculus) (UniProt Q9QUQ5); assay: blockers of DAMGO-evoked TRPC4 calcium flux – cell-based, second round, Fluo4, HEK293 TRPC4beta/mu-opioid, 1 µM, confirmation (AID 2637;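 active = calcium signal ratio cut to more than 3 SD under the fully stimulated control mean yet still positive, in both repeats and the primary screen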); settings: at 1 µM; hits give high values
[7] = target: Short transient receptor potential channel 4 (Mus musculus) (UniProt Q9QUQ5); assay: potentiation of DAMGO-evoked TRPC4 calcium signal – cell-based, HEK293 TRPC4/mu-opioid, Fluo-4 calcium, EC20 DAMGO, dose response (AID 434941;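 active = earlier screen potentiator hit that boosts the TRPC4 ion channel at some dose, with a dose response; inactive = no potentiation, no dose response, or not a prior hit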;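 also: calcium entry triggered by an EC20 dose of DAMGO at the co-expressed mu-opioid receptor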)
[8] = target: Short transient receptor potential channel 4 (Mus musculus) (UniProt Q9QUQ5); assay: block of DAMGO-driven TRPC4 calcium entry – cell-based, HEK293 TRPC4/mu-opioid, Fluo-4 calcium, dose response (AID 434942;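 active = primary screen inhibitor hit that blocks the TRPC4 channel at some tested dose, yielding a dose curve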)
[9] = target: Short transient receptor potential channel 6 (Mus musculus) (UniProt Q61143); assay: TRPC6 blockade by TRPC4 inhibitor hits – cell-based, HEK293, membrane potential dye, duplicate, selectivity assay for TRPC4 inhibitor project, confirmation (AID 434948;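 active = active in primary screen and both duplicates, each dropping signal beyond three positive-control SD with fluorescence still positive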); settings: HEK293 TRPC6, membrane potential dye fluorescence, at 10 µM, stimulated with maximal-effect acetylcholine; hits give high values
[10] = target: Short transient receptor potential channel 6 (Mus musculus) (UniProt Q61143); assay: TRPC6 opening by TRPC4 activator hits – cell-based, HEK293, membrane potential dye, duplicate, selectivity assay for TRPC4 activator project, confirmation (AID 434950;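 active = membrane potential signal rise above negative control mean plus 3 SD in both duplicates, also active in the earlier TRPC4 screen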;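 as to activation: 0% = buffer only wells and 100% = acetylcholine maximal-effect wells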); settings: HEK293 TRPC6, membrane potential fluorescence, at 10 µM; activation: hits give high values; outcome: activation
[11] = target: Short transient receptor potential channel 6 (Mus musculus) (UniProt Q61143); assay: positive modulators of mouse TRPC6 channel – HEK293 cells, membrane potential dye, duplicate, selectivity assay for TRPC4 potentiator project, confirmation (AID 434952;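 active = compound raising the membrane signal above positive-control mean plus 3 SD in both repeats, and a primary screen hit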); settings: HEK293 TRPC6, membrane potential dye fluorescence, at 10 µM, maximal acetylcholine added after compound; hits give high values
[12] = target: Short transient receptor potential channel 4 (Mus musculus) (UniProt Q9QUQ5); assay: calcium flux activators in TRPC4/5HT1a cells, counter-screen for TRPC4 activator project, cell-based, second counter screen, HEK293 TRPC4/5HT1a, Fluo-4 (AID 434977;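 active = calcium signal rise above buffer-control mean plus 5 SD in both duplicates, and also a hit in the primary screen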;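 as to activation: plate controls were assay buffer for no effect and maximal serotonin response for full effect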); settings: Fluo-4 calcium flux, at 10 µM; hits give high values
[13] = serotonin-gated TRPC4 signal block – cell-based, second counter screen, HEK293 TRPC4/5HT1a, Fluo-4, counter-screen for TRPC4 inhibitor project, confirmation (AID 434978;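 active = primary screen active whose calcium signal fell more than 3 SD beyond the full-serotonin control mean in both duplicate plates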;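 also: serotonin given first at submaximal then at maximal dose after compound preincubation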); settings: Fluo-4 calcium flux, at 10 µM, serotonin added to trigger calcium flux; hits give high values
[14] = test system: TRPC4 (mouse), co-expressed with 5HT1a in HEK293; assay: enhancement of serotonin-evoked TRPC4 response – cell-based, second counter screen, HEK293 TRPC4/5HT1a, Fluo-4, counter-screen for TRPC4 potentiator project, confirmation (AID 434979;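 active = signal rise over 3 SD above mean of control wells given weak agonist, in both repeats and first screen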); settings: Fluo-4 calcium flux, at 10 µM, serotonin added at its EC20 dose; hits give high values
[15] = nonspecific calcium rise without TRPC4 – cell-based, HEK293 mu-opioid receptor line, counter-screen for TRPC4 activator project, confirmation (AID 449723;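 active = hit in primary screen, with calcium signal over 5 SD above buffer well mean in both duplicates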;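 also: counter screen cells carry the mu-opioid receptor alone and lack TRPC4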); settings: HEK293 mu-opioid cells, Fluo-4 calcium fluorescence, at 10 µM; hits give high values
[16] = nonspecific potentiation of DAMGO calcium response – cell-based, HEK293 mu-opioid receptor line, counter-screen for TRPC4 allosteric potentiator project, confirmation (AID 449724;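 active = calcium signal rise more than 3 SD above the low-dose agonist control mean, in both duplicate plates and the primary screen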); settings: HEK293 mu-opioid receptor cells, Fluo-4 calcium flux, at 10 µM, compound added before EC20 DAMGO stimulus; hits give high values

Measured: activation

Chain of Short transient receptor potential channel 4 (Mus musculus) (Q9QUQ5 whole entry, looked up): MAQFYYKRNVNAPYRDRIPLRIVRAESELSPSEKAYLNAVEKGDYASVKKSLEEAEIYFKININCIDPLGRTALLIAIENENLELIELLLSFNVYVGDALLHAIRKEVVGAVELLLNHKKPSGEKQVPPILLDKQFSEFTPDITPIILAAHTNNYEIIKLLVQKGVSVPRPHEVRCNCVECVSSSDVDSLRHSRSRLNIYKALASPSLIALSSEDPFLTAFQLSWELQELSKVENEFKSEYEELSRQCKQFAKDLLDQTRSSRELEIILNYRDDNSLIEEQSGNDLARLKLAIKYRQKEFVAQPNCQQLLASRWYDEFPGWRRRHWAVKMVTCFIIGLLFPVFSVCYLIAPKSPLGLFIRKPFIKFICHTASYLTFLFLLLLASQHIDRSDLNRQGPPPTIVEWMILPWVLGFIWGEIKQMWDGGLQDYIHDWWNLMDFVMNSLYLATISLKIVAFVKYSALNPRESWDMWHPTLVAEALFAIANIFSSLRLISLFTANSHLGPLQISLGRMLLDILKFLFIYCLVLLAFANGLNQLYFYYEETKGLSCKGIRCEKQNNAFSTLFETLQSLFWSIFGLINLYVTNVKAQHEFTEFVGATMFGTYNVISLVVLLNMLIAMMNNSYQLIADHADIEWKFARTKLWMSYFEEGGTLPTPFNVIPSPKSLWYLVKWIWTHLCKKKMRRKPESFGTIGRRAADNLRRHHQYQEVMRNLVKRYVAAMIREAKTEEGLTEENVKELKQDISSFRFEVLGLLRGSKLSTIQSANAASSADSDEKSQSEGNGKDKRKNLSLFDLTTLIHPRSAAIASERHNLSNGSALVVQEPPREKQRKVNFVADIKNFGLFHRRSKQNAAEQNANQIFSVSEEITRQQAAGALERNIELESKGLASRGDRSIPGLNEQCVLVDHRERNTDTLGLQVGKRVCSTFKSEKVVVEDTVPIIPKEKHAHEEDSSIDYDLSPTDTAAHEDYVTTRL
Chain of Short transient receptor potential channel 6 (Mus musculus) (Q61143 whole entry, looked up): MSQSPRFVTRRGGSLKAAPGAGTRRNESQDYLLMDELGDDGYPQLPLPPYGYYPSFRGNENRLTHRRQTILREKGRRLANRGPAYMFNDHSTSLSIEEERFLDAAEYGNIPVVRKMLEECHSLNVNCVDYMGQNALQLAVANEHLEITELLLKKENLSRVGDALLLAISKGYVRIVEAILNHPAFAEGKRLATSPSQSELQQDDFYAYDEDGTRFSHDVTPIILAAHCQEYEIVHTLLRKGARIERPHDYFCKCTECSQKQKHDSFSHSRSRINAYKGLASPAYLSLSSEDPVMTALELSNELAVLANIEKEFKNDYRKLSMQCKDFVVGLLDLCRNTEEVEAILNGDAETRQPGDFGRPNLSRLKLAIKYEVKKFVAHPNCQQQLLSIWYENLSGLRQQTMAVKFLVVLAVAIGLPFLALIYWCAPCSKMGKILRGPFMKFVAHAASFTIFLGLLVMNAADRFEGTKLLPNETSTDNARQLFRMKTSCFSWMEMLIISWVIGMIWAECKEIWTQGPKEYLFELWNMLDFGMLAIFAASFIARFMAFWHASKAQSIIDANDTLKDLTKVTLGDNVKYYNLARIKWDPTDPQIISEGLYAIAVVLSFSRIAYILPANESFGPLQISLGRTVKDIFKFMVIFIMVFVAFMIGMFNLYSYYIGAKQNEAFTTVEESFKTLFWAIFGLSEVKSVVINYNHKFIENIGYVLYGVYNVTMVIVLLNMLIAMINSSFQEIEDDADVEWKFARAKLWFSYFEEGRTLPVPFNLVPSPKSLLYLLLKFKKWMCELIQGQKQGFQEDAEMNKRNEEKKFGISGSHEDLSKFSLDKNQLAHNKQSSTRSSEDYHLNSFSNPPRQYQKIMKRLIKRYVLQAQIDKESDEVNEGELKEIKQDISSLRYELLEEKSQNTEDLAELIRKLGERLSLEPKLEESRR

COC(=O)c1ccc(N2CCN(C)CC2)c(NC(=O)COc2ccccc2)c1
inactive: [2] | [3] | [4] | [5] | [6] | [7] | [8] | [9] | [10] | [11] | [13] | [14] | [15] | [16]
active: [1] 86% | [12] 12.3%

COc1ccccc1N1CCN(C(c2cccs2)C(C)NC(=O)c2cccs2)CC1 (stereo not given)
inactive: [1] | [2] | [3] | [4] | [5] | [6] | [7] | [8] | [9] | [11] | [12] | [13] | [14] | [15] | [16]
active: [10] 23.5%

NC(=O)C1CCCN(CC(O)COCc2ccc(Cl)cc2)C1 (stereo not given)
active: [1] 140% | [2] 133% | [10] 31.5% | [12] 69.7%
inactive: [3] | [4] | [5] | [6] | [7] | [8] | [9] | [11] | [13] | [14] | [15] | [16]

Cc1cc(NC(=O)CN2CCc3ccccc3C2)nc2c1c(=O)oc1ccccc12
inactive: [1] | [2] | [3] | [4] | [5] | [6] | [7] | [8] | [9] | [10] | [11] | [12] | [13] | [14] | [15] | [16]

Cc1cc(Br)ccc1OCCn1ccnc1
inactive: [1] | [2] | [3] | [4] | [5] | [6] | [7] | [8] | [9] | [11] | [13] | [14] | [15] | [16]
active: [10] 37.5% | [12] 11.7%

Cc1sc2nc(CSc3ccccc3)nc(NCCN(C)C)c2c1C
active: [1] 173% | [12] 15.2%
inactive: [2] | [3] | [4] | [5] | [6] | [7] | [8] | [9] | [10] | [11] | [13] | [14] | [15] | [16]

Cc1cc(C)cc(C(=O)N(CCc2ccccc2)C2=CC3CCC(C2)N3C)c1 (stereo not given)
active: [1] 86% | [2] 57% | [10] 67%
inactive: [3] | [4] | [5] | [6] | [7] | [8] | [9] | [11] | [12] | [13] | [14] | [15] | [16]

CCc1nc(NCCc2ccccn2)c2nnn(Cc3ccccc3F)c2n1
inactive: [2] | [3] | [4] | [5] | [6] | [7] | [8] | [9] | [11] | [13] | [14] | [15] | [16]
active: [1] 154% | [10] 49% | [12] 36.2%

COc1ccc(C(CNC(=O)C(C)c2ccc3cc(OC)ccc3c2)N(C)C)cc1 (stereo not given)
active: [1] 243% | [2] 98% | [10] 63% | [12] 8.72%
inactive: [3] | [4] | [5] | [6] | [7] | [8] | [9] | [11] | [13] | [14] | [15] | [16]

Cc1ccn2cc(CCNC(=O)C3CC=CCC3C(=O)O)nc2c1 (stereo not given)
inactive: [2] | [3] | [4] | [5] | [6] | [7] | [8] | [9] | [10] | [11] | [13] | [14] | [15] | [16]
active: [1] 135% | [12] 59.9%

CCN1CCN(c2ccc(S(=O)(=O)N3CCCCC3)cc2NC(=O)COc2ccccc2)CC1
inactive: [2] | [3] | [4] | [5] | [6] | [7] | [8] | [9] | [10] | [11] | [13] | [14] | [15] | [16]
active: [1] 157% | [12] 16.8%

O=C(C1CCCN(Cc2ccccc2)C1)N1CCc2ccccc2C1 (stereo not given)
inactive: [3] | [4] | [5] | [6] | [7] | [8] | [9] | [11] | [13] | [14] | [15] | [16]
active: [1] 105% | [2] 94% | [10] 71% | [12] 40.5%

Cc1cc(OCCCCn2ccnc2)cc(C)c1Cl
inactive: [2] | [3] | [4] | [5] | [6] | [7] | [8] | [9] | [11] | [13] | [14] | [15] | [16]
active: [1] 102% | [10] 50% | [12] 20.1%

Cc1ccccc1N(CC(=O)N/N=C/c1ccc(F)cc1)C(=O)c1ccccc1
inactive: [1] | [2] | [3] | [4] | [5] | [6] | [7] | [8] | [9] | [10] | [11] | [12] | [13] | [14] | [15] | [16]

O=C(NNC(=S)NC(=O)C12CC3CC(CC(C3)C1)C2)c1ccncc1
inactive: [2] | [3] | [4] | [5] | [6] | [7] | [8] | [9] | [10] | [11] | [13] | [14] | [16]
active: [1] 192% | [12] 126% | [15] 44.2%
